Holding throughout (settings): mRNA level, 48 h; actives raise or lower the signal
Read-out in test [1]: Insulin Like Growth Factor 1 (IGF1), IGF1 (gene 3479)
Put plainly: LTEA_HepaRG_IGF1: Life Technologies and Expression Analysis (LTEA) Assay for Insulin Like Growth Factor 1 (IGF1) using HepaRG (AID 2283506). The method, boiled down:
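Differentiated human HepaRG cells were dosed for 48 h in serum-free induction medium with 0.5% DMSO, eight half-log concentrations up to 100 uM, in duplicate. IGF1 mRNA was quantified by qRT-PCR normalized to ACTB, GAPDH, POLR2A; bidirectional fitting versus DMSO.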

Read-out in test [2]: Intercellular Adhesion Molecule 1 (ICAM1), ICAM1 (gene 3383)
Briefly: LTEA_HepaRG_ICAM1: Life Technologies and Expression Analysis (LTEA) Assay for Intercellular Adhesion Molecule 1 (ICAM1) using HepaRG (AID 2283507). An outline of the steps:
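Using the human liver line HepaRG, compounds are tested in duplicate over 48 h at concentrations up to 100 uM. Expression is determined by TaqMan qRT-PCR, normalized to endogenous controls, and analysed relative to 0.5% DMSO vehicle.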

Read-out in test [3]: Insulin-like growth factor-binding protein 1 (IGFBP1), IGFBP1 (gene 3484)
Briefly: LTEA_HepaRG_IGFBP1: Life Technologies and Expression Analysis (LTEA) Assay for Insulin-like growth factor-binding protein 1 (IGFBP1) using HepaRG (AID 2283508). An outline of the steps: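 HepaRG, 48 h, 8 conc. (max 100 uM, half-log), duplicates, 0.5% DMSO. Readout: TaqMan qRT-PCR, ACTB/GAPDH/POLR2A normalisation. Fit: bidirectional vs DMSO.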

Read-out in test [4]: Interleukin 6 (IL6), IL6 (gene 3569)
Put plainly: LTEA_HepaRG_IL6: Life Technologies and Expression Analysis (LTEA) Assay for Interleukin 6 (IL6) using HepaRG (AID 2283509). An outline of the steps:
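Differentiated human HepaRG cells, plated 48 h then switched to serum-free induction medium, were exposed in duplicate for 48 h to eight half-log concentrations up to 100 uM in 0.5% DMSO. IL6 mRNA measured by qRT-PCR, normalized to ACTB/GAPDH/POLR2A.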

Read-out in test [5]: Interleukin 6 Receptor (IL6R), IL6R (gene 3570)
Put plainly: LTEA_HepaRG_IL6R: Life Technologies and Expression Analysis (LTEA) Assay for Interleukin 6 Receptor (IL6R) using HepaRG (AID 2283510).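 On AC50: TaqMan qRT-PCR signal normalized to ACTB GAPDH and POLR2A housekeeping genes.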 An outline of the steps:
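Differentiated human HepaRG cells, plated 48 h then switched to serum-free induction medium, were dosed in duplicate for 48 h at eight half-log concentrations up to 100 uM in 0.5% DMSO. IL6R mRNA quantified by qRT-PCR, normalized to ACTB/GAPDH/POLR2A; bidirectional fit versus DMSO.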

Read-out in test [6]: Keratin 19 (KRT19), KRT19 (gene 3880)
Briefly: LTEA_HepaRG_KRT19: Life Technologies and Expression Analysis (LTEA) Assay for Keratin 19 (KRT19) using HepaRG (AID 2283512). An outline of the steps:
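Readout is qRT-PCR of KRT19 mRNA, normalized to ACTB, GAPDH and POLR2A, from HepaRG cells treated 48 h with eight-point half-log dilutions topping at 100 uM. Activity in either direction is scored relative to 0.5% DMSO vehicle.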

Read-out in test [7]: JUN Transcription Factor, JUN (gene 3725)
Put plainly: LTEA_HepaRG_JUN: Life Technologies and Expression Analysis (LTEA) Assay for JUN Transcription Factor using HepaRG (AID 2283513). An outline of the steps:
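Differentiated HepaRG cells were exposed to chemicals for 48 h in serum-free induction medium, 8 concentrations from 100 uM in half-log steps, 0.5% DMSO vehicle, in duplicate. JUN mRNA was quantified by TaqMan qRT-PCR, normalized to ACTB, GAPDH, POLR2A.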

Read-out in test [8]: Lipase C (LIPC), LIPC (gene 3990)
Put plainly: LTEA_HepaRG_LIPC: Life Technologies and Expression Analysis (LTEA) Assay for Lipase C (LIPC) using HepaRG (AID 2283514). The method, boiled down: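 Differentiated human HepaRG cells in serum-free induction medium were exposed in duplicate for 48 h to eight concentrations (top 100 uM, half-log steps, 0.5% DMSO). LIPC mRNA was quantified by TaqMan qRT-PCR, normalized to ACTB, GAPDH and POLR2A, with bidirectional fitting versus DMSO.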

Read-out in test [9]: Lipoprotein lipase (LPL), LPL (gene 4023)
Briefly: LTEA_HepaRG_LPL: Life Technologies and Expression Analysis (LTEA) Assay for Lipoprotein lipase (LPL) using HepaRG (AID 2283515). The method, boiled down:
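Differentiated human HepaRG cells in serum-free induction medium were exposed in duplicate for 48 h to eight half-log concentrations (top 100 uM) in 0.5% DMSO. LPL mRNA was quantified by TaqMan qRT-PCR, normalized to ACTB, GAPDH and POLR2A.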

Read-out in test [10]: MicroRNA 122 (MIR122), gene 406906
Put plainly: LTEA_HepaRG_MIR122: Life Technologies and Expression Analysis (LTEA) Assay for MicroRNA 122 (MIR122) using HepaRG (AID 2283516). Further: the transcript read is the microRNA miR-122. An outline of the steps: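 Differentiated human HepaRG cells were exposed 48 h in serum-free induction medium to eight half-log concentrations (top 100 uM, 0.5% DMSO). Transcript level was measured by TaqMan qRT-PCR, normalized to ACTB, GAPDH and POLR2A, and fitted bidirectionally versus DMSO.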

Read-out in test [11]: matrix metalloproteinase-10 (MMP10), MMP10 (gene 4319)
Put plainly: LTEA_HepaRG_MMP10: Life Technologies and Expression Analysis (LTEA) Assay for matrix metalloproteinase-10 (MMP10) using HepaRG (AID 2283517). An outline of the steps: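 HepaRG, collagen I, ~100,000 cells/well; serum-free induction medium; 48 h exposure, duplicate, 8-pt half-log to 100 uM, 0.5% DMSO. Readout: TaqMan qRT-PCR, normalized to ACTB/GAPDH/POLR2A; bidirectional fit vs DMSO.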

Read-out in test [12]: MYC, MYC (gene 4609)
Put plainly: LTEA_HepaRG_MYC: Life Technologies and Expression Analysis (LTEA) Assay for MYC using HepaRG (AID 2283518). The method, boiled down: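 Expression changes were scored by TaqMan qRT-PCR with ACTB, GAPDH and POLR2A normalization. Cultures in serum-free induction medium received duplicate 8-point concentration series, highest 100 uM, for 48 h; DMSO (0.5%) served as baseline.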

Read-out in test [13]: matrix metalloproteinase-3 (MMP3), MMP3 (gene 4314)
Briefly: LTEA_HepaRG_MMP3: Life Technologies and Expression Analysis (LTEA) Assay for matrix metalloproteinase-3 (MMP3) using HepaRG (AID 2283519). The method, boiled down: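 Differentiated human HepaRG cells, plated 48 h on collagen I, were exposed in duplicate for 48 h in serum-free induction medium to eight half-log concentrations up to 100 uM in 0.5% DMSO. MMP3 mRNA was quantified by TaqMan qRT-PCR, normalised to ACTB, GAPDH and POLR2A.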

Read-out in test [14]: Paternally Expressed 10 (PEG10), PEG10 (gene 23089)
Put plainly: LTEA_HepaRG_PEG10: Life Technologies and Expression Analysis (LTEA) Assay for Paternally Expressed 10 (PEG10) using HepaRG (AID 2283520). An outline of the steps: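 Differentiated HepaRG cells, plated 48 h then switched to serum-free induction medium, were exposed in duplicate for 48 h to eight half-log concentrations topping at 100 uM in 0.5% DMSO. PEG10 mRNA was quantified by TaqMan qRT-PCR, normalised to ACTB, GAPDH and POLR2A.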

Read-out in test [15]: Nuclear factor NF-kappa-B p105 subunit (Homo sapiens) (UniProt P19838)
Briefly: LTEA_HepaRG_NFKB1: Life Technologies and Expression Analysis (LTEA) Assay for Nuclear Factor Kappa B Subunit 1 (NFKB1) using HepaRG (AID 2283521).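 On outcome: TaqMan qRT-PCR transcript normalised to ACTB GAPDH and POLR2A housekeeping genes.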 An outline of the steps:
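HepaRG, 48 h exposure; 8-pt half-log series from 100 uM in 0.5% DMSO; duplicates. Readout: NFKB1 mRNA by qRT-PCR (Fluidigm arrays), housekeeping-normalized. Gain/loss fit vs DMSO baseline.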

Read-out in test [16]: Protein phosphatase 2A (PPP2R4), PTPA (gene 5524)
Briefly: LTEA_HepaRG_PPP2R4: Life Technologies and Expression Analysis (LTEA) Assay for Protein phosphatase 2A (PPP2R4) using HepaRG (AID 2283522). An outline of the steps: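 Differentiated HepaRG cells in serum-free induction medium were exposed in duplicate for 48 h to eight concentrations, top 100 uM with half-log dilutions, in 0.5% DMSO. PPP2R4 mRNA was quantified by TaqMan qRT-PCR, normalized to ACTB, GAPDH and POLR2A.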

Read-out in test [17]: Phosphatase and tensin (PTEN), PTEN (gene 5728)
Briefly: LTEA_HepaRG_PTEN: Life Technologies and Expression Analysis (LTEA) Assay for Phosphatase and tensin (PTEN) using HepaRG (AID 2283523). The method, boiled down:
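Differentiated human HepaRG cells, plated 48 h then switched to serum-free induction medium, were exposed in duplicate for 48 h to eight half-log concentrations up to 100 uM in 0.5% DMSO. PTEN mRNA measured by TaqMan qRT-PCR, normalized to ACTB/GAPDH/POLR2A, bidirectional fit versus DMSO.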

Read-out in test [18]: solute carrier (SLC22A1), SLC22A1 (gene 6580)
Put plainly: LTEA_HepaRG_SLC22A1: Life Technologies and Expression Analysis (LTEA) Assay for solute carrier (SLC22A1) using HepaRG (AID 2283524). An outline of the steps: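 Human HepaRG cells were plated 48 h, switched to serum-free induction medium, then exposed in duplicate for 48 h to 8-point half-log series from 100 uM in 0.5% DMSO. SLC22A1 mRNA measured by qRT-PCR, normalized to ACTB/GAPDH/POLR2A, fitted bidirectionally versus DMSO.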

Read-out in test [19]: Pyruvate Dehydrogenase Kinase 4 (PDK4), PDK4 (gene 5166)
Put plainly: LTEA_HepaRG_PDK4: Life Technologies and Expression Analysis (LTEA) Assay for Pyruvate Dehydrogenase Kinase 4 (PDK4) using HepaRG (AID 2283525). An outline of the steps:
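Differentiated human HepaRG cells, pre-cultured 48 h, were exposed in duplicate for 48 h in serum-free induction medium to eight half-log concentrations up to 100 uM in 0.5% DMSO. PDK4 mRNA was quantified by qRT-PCR, normalized to ACTB, GAPDH and POLR2A, bidirectional fitting versus DMSO.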

Read-out in test [20]: Potassium channel subfamily K member 1 (KCNK1), KCNK1 (gene 3775)
Put plainly: LTEA_HepaRG_KCNK1: Life Technologies and Expression Analysis (LTEA) Assay for Potassium channel subfamily K member 1 (KCNK1) using HepaRG (AID 2283511). An outline of the steps:
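Differentiated human HepaRG cells in serum-free induction medium were exposed in duplicate for 48 h to 8 half-log concentrations up to 100 uM in 0.5% DMSO. KCNK1 mRNA was measured by TaqMan qRT-PCR, normalized to ACTB, GAPDH and POLR2A, and fitted bidirectionally versus DMSO.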

Molecules are shown by their SMILES. Active and inactive are the calls of the source. How the source made its calls: active means hit-call score of the fitted dose curve at least 0.9, where 1 is the maximum; inactive means score below 0.9.

For orientation: AC50 means the midpoint of the concentration-response curve, whichever way the signal moves.

Sequence of Nuclear factor NF-kappa-B p105 subunit (Homo sapiens) (P19838 whole entry, looked up): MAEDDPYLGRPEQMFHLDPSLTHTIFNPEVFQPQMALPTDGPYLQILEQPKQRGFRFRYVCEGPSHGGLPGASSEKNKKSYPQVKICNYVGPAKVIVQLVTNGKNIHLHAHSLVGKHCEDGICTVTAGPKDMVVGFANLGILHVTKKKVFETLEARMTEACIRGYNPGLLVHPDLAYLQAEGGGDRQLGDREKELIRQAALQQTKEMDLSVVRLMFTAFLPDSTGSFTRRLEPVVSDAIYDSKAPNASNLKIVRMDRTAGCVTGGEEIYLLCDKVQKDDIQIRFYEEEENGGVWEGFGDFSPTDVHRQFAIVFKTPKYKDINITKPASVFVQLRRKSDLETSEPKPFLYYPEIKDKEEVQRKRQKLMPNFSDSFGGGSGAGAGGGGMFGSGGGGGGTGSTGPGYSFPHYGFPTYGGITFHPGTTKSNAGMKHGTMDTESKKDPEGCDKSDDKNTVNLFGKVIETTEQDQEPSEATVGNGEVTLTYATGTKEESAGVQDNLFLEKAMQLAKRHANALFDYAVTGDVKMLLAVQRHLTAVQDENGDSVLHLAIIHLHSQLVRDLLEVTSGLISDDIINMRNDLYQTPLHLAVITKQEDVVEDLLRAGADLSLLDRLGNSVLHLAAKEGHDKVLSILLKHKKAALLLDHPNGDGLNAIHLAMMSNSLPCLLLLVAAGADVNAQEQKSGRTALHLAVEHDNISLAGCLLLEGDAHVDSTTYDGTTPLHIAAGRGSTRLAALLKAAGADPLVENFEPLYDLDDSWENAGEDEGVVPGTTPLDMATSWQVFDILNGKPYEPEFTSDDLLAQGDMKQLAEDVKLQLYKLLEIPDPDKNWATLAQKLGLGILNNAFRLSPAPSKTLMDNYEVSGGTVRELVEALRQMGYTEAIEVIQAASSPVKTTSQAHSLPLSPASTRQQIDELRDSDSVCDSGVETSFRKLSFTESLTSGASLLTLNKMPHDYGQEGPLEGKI

As for `CNCc1cc(F)ccc1Oc1ccc(Cl)c(Cl)c1`, the AC50 is 89.4 µM (active) in [1]; 79.2 µM (active) in test [2]; 73.5 µM (active) in [3]; 95.4 µM (active) in test [4]; 80.5 µM (active) in test [7]; 81.8 µM (active) in [10]. The AC50 is 91.2 µM (active) in [11]; 78.9 µM (active) in [12]; 50 µM (active) in test [13]; 0.689 µM (active) in test [14]; 86.3 µM (active) in test [15]; 50 µM (active) in [16]. Also, in test [18], the half-maximal activity concentration (AC50) is 86.5 µM (active). In addition, the compound was classed as inactive in test [5], in test [6], in test [8], in [9], in [17] and in test [19].

As for `NC(=O)Cn1c(=O)cc(CCN2CCN(c3nccc4sccc34)CC2)c2ccc(F)cc21`, the call in test [1], in test [4], in test [5], in [6], in test [7] and in test [10] was inactive. Besides, the outcome in test [11], in test [12], in test [13], in test [15], in test [16] and in test [17] was inactive. Besides, the compound was classed as inactive in test [18] and in test [19]. Further, the AC50 in [2] is 50 µM (active); in test [3], 76.6 µM (active); in test [8], 50 µM (active); in test [9] it was 50 µM (active); in test [14], 50 µM (active).

Consider `Cc1ccc2ncccc2c1`, for which the compound was called inactive in test [1], in test [2], in test [3], in test [4], in test [5] and in test [20]. Moreover, the outcome in [6], in test [7], in [8], in [9], in test [10] and in [11] was inactive. Further, the compound was classed as inactive in [12], in [14], in test [15], in test [16], in test [17] and in test [18]. Further, in test [19], the call was inactive.

As for `CC(C)(C)c1cc(O)c(C(C)(C)C)cc1O`, the AC50 in test [1] was 82.4 µM (active); in [2], 50 µM (active); in [3], 50 µM (active); in [4], 75.7 µM (active); in test [5], 77.6 µM (active); in test [6], 77.4 µM (active). The AC50 in test [8] is 79.7 µM (active); in [10] it was 79.8 µM (active); in [11], 93.6 µM (active); in [14], 32.5 µM (active); in test [17], 87.6 µM (active); in test [18], 76.8 µM (active). The compound was called inactive in test [20], in [7], in test [9], in [12], in test [15] and in [16]. In addition, the outcome in [19] was inactive.

The values are drawn from PubChem BioAssay (EPA / NIEHS).
